The text below walks through data of PubChem BioAssay.

Molecules are shown by their SMILES. A number with no mark means an inactive call. Calls of active or inactive are those of the source.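 The calls were made as follows: active = mean inhibition above 46.5%, the solvent-only control mean plus 3 SD; inactive = the rest.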

Chain of Nuclear receptor coactivator 2 (Homo sapiens) (Q15596 whole entry, looked up, the tested form may be a part): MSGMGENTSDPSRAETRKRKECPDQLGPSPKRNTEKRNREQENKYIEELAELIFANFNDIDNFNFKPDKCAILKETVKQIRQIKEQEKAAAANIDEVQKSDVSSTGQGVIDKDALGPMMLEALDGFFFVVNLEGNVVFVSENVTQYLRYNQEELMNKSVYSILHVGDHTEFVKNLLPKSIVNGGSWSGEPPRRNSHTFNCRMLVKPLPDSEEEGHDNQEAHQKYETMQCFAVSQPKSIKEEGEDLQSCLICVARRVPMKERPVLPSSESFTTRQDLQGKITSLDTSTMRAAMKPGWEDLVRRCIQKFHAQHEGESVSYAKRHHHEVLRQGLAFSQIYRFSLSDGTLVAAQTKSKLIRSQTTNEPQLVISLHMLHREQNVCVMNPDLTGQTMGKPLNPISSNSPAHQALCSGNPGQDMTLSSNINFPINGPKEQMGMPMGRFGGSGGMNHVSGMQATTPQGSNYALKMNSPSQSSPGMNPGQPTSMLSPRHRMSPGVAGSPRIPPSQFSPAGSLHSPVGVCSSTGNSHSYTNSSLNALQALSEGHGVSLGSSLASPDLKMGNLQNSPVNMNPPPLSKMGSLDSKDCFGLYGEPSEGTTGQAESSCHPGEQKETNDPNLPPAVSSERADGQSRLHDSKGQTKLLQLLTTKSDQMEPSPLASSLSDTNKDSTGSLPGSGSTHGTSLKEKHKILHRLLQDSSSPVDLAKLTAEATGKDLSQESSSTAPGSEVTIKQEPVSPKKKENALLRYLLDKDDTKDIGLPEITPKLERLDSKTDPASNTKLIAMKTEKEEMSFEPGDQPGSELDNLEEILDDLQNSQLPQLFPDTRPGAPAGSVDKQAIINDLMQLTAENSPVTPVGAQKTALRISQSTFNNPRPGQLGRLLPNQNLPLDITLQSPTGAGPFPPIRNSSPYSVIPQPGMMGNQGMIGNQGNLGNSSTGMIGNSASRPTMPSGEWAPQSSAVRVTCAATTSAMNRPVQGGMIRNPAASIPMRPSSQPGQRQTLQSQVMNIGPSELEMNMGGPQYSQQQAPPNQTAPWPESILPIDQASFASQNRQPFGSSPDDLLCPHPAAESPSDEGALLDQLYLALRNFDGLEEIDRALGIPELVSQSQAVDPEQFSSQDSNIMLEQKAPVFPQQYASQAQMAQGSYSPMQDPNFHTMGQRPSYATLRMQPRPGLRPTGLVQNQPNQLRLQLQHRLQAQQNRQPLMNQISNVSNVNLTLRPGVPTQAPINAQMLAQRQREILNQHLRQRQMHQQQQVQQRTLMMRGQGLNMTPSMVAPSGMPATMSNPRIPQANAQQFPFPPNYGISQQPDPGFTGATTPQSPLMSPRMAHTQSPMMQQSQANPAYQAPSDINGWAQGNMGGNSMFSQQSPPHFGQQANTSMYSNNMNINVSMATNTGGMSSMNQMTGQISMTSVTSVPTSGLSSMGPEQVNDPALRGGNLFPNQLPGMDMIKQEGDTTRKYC

This assay addresses Nuclear receptor coactivator 2 (Homo sapiens) (UniProt Q15596). In words: SRC2 coactivator transcriptional activity inhibitors, confirmation, cell-based, luminescence, HEK293, triplicate (AID 652008).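 Also: 0% = DMSO-treated cells and 100% = Gossypol at 36 µM.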 The note with it: HEK293 GAL4-SRC2 luciferase reporter, at 8.9 µM, stronger effect = higher value.
Consider `Cc1ccc(S(=O)(=O)/C(=C/Cl)NC(=O)c2ccccc2)cc1`, for which the inhibition – broadly, the change of the read-out against control, counted positive when it falls – is 60.8% (active).

Consider `C=C1C(=O)[C@]23C[C@H]1CCC2[C@@]1(C)C(C[C@@H]3O)[C@](C)(C(=O)OC)CC[C@@H]1OC(C)=O` (stereo partly specified), for which the inhibition is 99% (active).

For `CCCCCCCCCCCCCCCC[n+]1ccccc1`, the inhibition was -2.51%.

As to `COC(=O)/C=C/C(=O)Nc1cccc(C(F)(F)F)c1`, the inhibition was 20.4%.

For `Cc1ccccc1C(=O)N/N=C/c1ccc([N+](=O)[O-])s1`, the inhibition was 63.1% (active).

Regarding `CCOc1ccc(Nc2cc(C)nc(-n3nc(C)cc3C)n2)cc1`, the inhibition is 16.3%.

As for `NS(=O)(=O)c1ccc(Sc2nc3ccccc3s2)c([N+](=O)[O-])c1`, the inhibition was 58.3% (active).

As for `CC(C)N(c1ccccc1)c1ccc(NC(=O)CCl)cc1`, the inhibition is 33.1%.

Take `CC(=O)Nc1ccc(Oc2sc(C(=O)c3ccccc3)c(N)c2C#N)cc1`: the inhibition is 32.6%.

For the molecule `C/C(=N\NC(N)=S)C12CC3CC(CC(C3)C1)C2`, the inhibition is 26.9%.

Turning to `O=C(OCC12CC3CC(CC(C3)C1)C2)c1ccc(NCc2cc(O)ccc2O)cc1`, the inhibition was 96.5% (active).

On to `O=C(CCl)N(c1ccccc1)C1CCCCC1`, for which the inhibition is 57.8% (active).

With `COc1cc(/C=C/C(=O)c2ccc(C)cc2)ccc1OCC#N`, the inhibition is 29.4%.

For `O=C(NCc1cccnc1)/C(=C\c1ccc(-c2cccc(Cl)c2)o1)S(=O)(=O)c1ccccc1`, the inhibition was 53.1% (active).

With `Cc1cc(C)c(S(=O)(=O)/N=C2\C=C(Nc3ccc(C(=O)O)cc3)C(=O)c3ccccc32)c(C)c1`, the inhibition is 1.79%.

On to `S=C(NCCCc1cnc[nH]1)NCCCN(Cc1ccc(Cl)cc1)c1ccc(Br)cn1`, for which the inhibition was 51.4% (active).
